Rows were chosen to be rich in hits. Some 2.4% of all compounds tested hit in one or more screens of this group.
Rango dissoc inh: inhibition of RanGTP-driven Rango-importin beta dissociation | 340,000 tested, 0.071% active | Potency, µM (series often up to 46.1 µM), for the others: at the top dose activity change, negative = inhibition | Biochemical FRET Rango-importin beta, RanGTP-induced dissociation | O95149+P62826; calls by dose curve; also: % of control where 0% means no effect; nearly all actives have a fitted effect of over 45% in size
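Compounds preincubate 5 min with complex of recombinant Rango and importin beta in PBS with 1 mM DTT. Ran (0.6 uM) loaded with 2 mM GTP plus 0.2 uM RCC1 starts dissociation; FRET is recorded 45 min later.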
TDP1 inh: blocks human tyrosyl-DNA phosphodiesterase 1 | AID 485290 | Q9NUW8 | Potency, µM (doses to about 130 µM), without a hit: top-dose activity change, negative = inhibition, most hits filed as inhibitors | recombinant TDP1, AlphaScreen DNA substrate cleavage | 350,000 tested, 0.28% active; also: % is scaled to controls: 0 for no effect and ±100 for the full control effect; nearly all actives have a fitted effect of over 40% in size
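Enzyme-compound mixtures sat 15 min at room temperature, followed by a 5 min reaction with 15 nM final substrate and 10 min with AlphaScreen beads. Recombinant human Tdp1 was used at 1 nM final.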
12-LOX inh: blocks human arachidonate 12S-lipoxygenase | P18054 | purified 12hLO, xylenol orange hydroperoxide absorbance | Potency, µM (highest dose often 108 µM), inactives show top-dose activity change, negative = inhibition, usual class: inhibitors | 580,000 tested, 1.1% active; also: % is scaled to controls: 0 for no effect and ±100 for the full control effect
Target sequence (P18054 whole entry, looked up): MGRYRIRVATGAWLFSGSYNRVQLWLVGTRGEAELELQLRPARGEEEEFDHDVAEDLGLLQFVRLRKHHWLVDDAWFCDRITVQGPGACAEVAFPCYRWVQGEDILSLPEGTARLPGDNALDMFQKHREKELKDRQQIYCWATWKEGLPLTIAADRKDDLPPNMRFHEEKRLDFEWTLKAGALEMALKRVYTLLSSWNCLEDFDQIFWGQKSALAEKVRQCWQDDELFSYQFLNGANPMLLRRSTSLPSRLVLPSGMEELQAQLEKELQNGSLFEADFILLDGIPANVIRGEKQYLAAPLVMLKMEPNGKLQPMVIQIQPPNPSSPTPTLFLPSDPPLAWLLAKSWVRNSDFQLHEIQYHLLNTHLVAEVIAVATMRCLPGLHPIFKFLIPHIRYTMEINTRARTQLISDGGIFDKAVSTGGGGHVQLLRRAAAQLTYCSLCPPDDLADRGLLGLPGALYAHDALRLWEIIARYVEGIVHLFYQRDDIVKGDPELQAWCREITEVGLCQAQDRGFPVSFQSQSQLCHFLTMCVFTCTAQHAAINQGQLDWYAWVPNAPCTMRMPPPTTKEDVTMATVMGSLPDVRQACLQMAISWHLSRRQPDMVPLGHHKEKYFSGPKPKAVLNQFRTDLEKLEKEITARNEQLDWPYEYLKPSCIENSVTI
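Hydroperoxide product was detected by ferrous iron/xylenol orange as the 573 to 405 nm absorbance ratio. Arachidonic acid at 40 uM (final) was turned over for 30 min at room temperature by 150 nM human 12hLO, pH 7.0 Hepes buffer, after 15 min compound preincubation.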
ClpP mod: qHTS Assay for Activators of ClpP | Potency, µM (series often up to 57.5 µM), for the others: at the highest dose activity change, negative = active | AID 651965, 2013 | 340,000 tested, 1.9% active | ATP-dependent Clp protease proteolytic subunit (Bacillus subtilis (strain 168)), P80244 | purified B. subtilis ClpP, FRET peptide cleavage, 20 min; active = well fitted falling curve with a large enough effect; inconclusive = small, poorly fitted or top-dose-only effect; inactive = no such curve, though single readings can be large or run the other way; also: the source files actives as falling curves though it sought activators and does not explain the sign; nearly all actives have a fitted effect of over 65% in size
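Buffer: 100 mM Tris/HCl pH8, 100 mM KCl, 0.05% low protease BSA, 2.5% glycerol, 0.01% Tween-20. ClpP 10 microg/mL final; 20 min RT; delta FRET normalized to ADEP and DMSO controls.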
TSG101-PTAP inh: blocks PTAP/TSG101 interaction to inhibit HIV-1 budding; Fluorescence polarization, FITC-PTAP peptide / Tsg101 binding; 340,000 tested, under 10 active; Potency, µM (doses to about 115 µM), for inactives: at the highest dose activity change, negative = inhibition, most hits filed as inhibitors; AID 493005; Q99816; active = well fitted inhibition curve with a large enough effect in the main read-out, with a control signal flat, not every such curve was filed as active; inconclusive = small, poorly fitted or top-dose-only effect, or effect the other way, or a change in a side signal; inactive = no such curve, though single readings can be large or run the other way; also: % of control where 0% means no effect
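Compounds were pin-transferred onto Tsg101 binding domain (10 uM final) in HEPES pH 7.5 buffer, then FITC-PTAP peptide was added at 50 nM final. After 20 min at RT, polarization reported peptide displacement across a qHTS concentration series.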
Rango complex inh: prevents formation of the Rango-importin beta complex; Q14974; Rango CFP/YFP FRET sensor + importin beta, 45 min; Potency, µM (top dose mostly 92.2 µM), for the others: at the highest dose inhibition of complex formation; 340,000 tested, 0.031% active; calls by dose curve;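 also: 0% = DMSO wells and 100% = buffer wells lacking importin beta; nearly all actives have a fitted effect of over 15% in size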
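FRET biosensor Rango (snurportin 1 IBB between N-terminal EYFP and C-terminal Cerulean), 50 nM in PBS/1 mM DTT/0.02% Tween-20/0.1% BSA, preincubated 5 min RT with compound; 0.125 microM importin beta added, 45 min RT, CFP/YFP FRET ratio read.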
ClpP inh valid: Bacillus subtilis ClpP inhibition, validated hit. shares compounds with ClpP mod. 470 tested, 40% active. purified B. subtilis ClpP, FRET-FV substrate cleavage, 20 min. Potency, µM (series often up to 57.5 µM), inactives show at the highest dose activity change, negative = inhibition, actives largely listed as inhibitors; also: % is scaled to controls: 0 for no effect and ±100 for the full control effect; nearly all actives have a fitted effect of over 70% in size
Active calls of the source: *; ? = inconclusive; . = not tested or not shown; [ ] = dose if it differs, or a comment. Unless noted, calls follow the shape of the dose curve; as a rule, active = well fitted curve in the direction sought with a large enough effect; inconclusive = small, poorly fitted or top-dose-only effect, or another doubt; inactive = no such curve, though single readings can be large; an effect the other way counts as inactive or inconclusive. Potency is read from the fitted curve at half-maximal effect.

SMILES | Rango dissoc inh | TDP1 inh | 12-LOX inh | ClpP mod | TSG101-PTAP inh | Rango complex inh | ClpP inh valid
CC(C)CC(=O)N1CCC2(CC1)NCc1ccccc1-n1ccnc12 | . | . | 24% | . | . | . | .
Nc1c(C(=O)NCc2ccco2)c2nc3ccccc3nc2n1CCN1CCOCC1 | ? | -3% | -15% | 10µM* | -2% | ? | 22µM*
C1CCN(C2CCCNC2)CC1 (configuration not stated) | . | . | 9% | . | . | . | .
CCc1ccc(CNCCc2ccc(OC)cc2)cc1 | . | . | 2.5µM* | . | . | . | .
CN(C)C(=O)[C@H]1CN2CC[C@H]1C[C@@H]2Cn1cc(COc2ccccc2)nn1 | . | . | 35%[176 µM] | . | . | . | .
Nc1c(C(=O)OC2CCCCC2)c2nc3ccccc3nc2n1CC1CCCO1 (configuration not stated) | ? | -4% | -4% | 45% | -3% | ? | ?
Cc1o[nH]c(=O)c1CC(N)C(=O)O (configuration not stated) | . | 7%[56.1 µM] | . | . | . | . | .
Cc1ccc2c(c1)cc(C(=O)Nc1ccccc1C)n2C | . | 2% | -22% | 34% | . | . | ?
CC(Cc1ccccc1)N(C)Cc1ccco1 (configuration not stated) | . | . | -8%[22.9 µM] | . | . | . | .
COc1ccc(CCNC(=O)c2c(N)n(CCN3CCOCC3)c3nc4ccccc4nc23)cc1OC | ? | 2% | 4% | -21% | -10% | ? | .
CCCCCn1c(N)c(C(=O)NCCN2CCOCC2)c2nc3ccccc3nc21 | ? | 6% | 52% | 8.9µM* | -7% | ? | 24µM*
Cc1cc(NC(=O)CSc2nc3c([nH]c4ccccc43)c(=O)n2-c2ccc(Cl)cc2)no1 | . | -1% | 0% | 37% | . | . | -19%

High-throughput results: PubChem, National Center for Advancing Translational Sciences (NCATS)
